Experimental data taken from PubChem BioAssay (NCATS).
Unmarked numbers belong to inactive results. Records with an inconclusive call do not appear. The list shows a part of the results. Calls of active or inactive are those of the source. Unless noted, calls follow the shape of the dose curve; as a rule, active = well fitted curve in either direction with a large enough effect (not every such curve was filed as active); inconclusive = small, poorly fitted or top-dose-only effect, or another doubt; inactive = flat fitted curve, though single readings scatter.

What was measured:
[1] = molecular target: Lysosomal acid glucosylceramidase (Homo sapiens) (UniProt P04062); test: Glucocerebrosidase-p2 (AID 348; in the data active = potency below about 10 µM; also: potency is read from the fitted curve at half-maximal effect); details: purified GBA, blue fluorogenic substrate, 40 min
Chain of Lysosomal acid glucosylceramidase (Homo sapiens) (P04062 whole entry, looked up): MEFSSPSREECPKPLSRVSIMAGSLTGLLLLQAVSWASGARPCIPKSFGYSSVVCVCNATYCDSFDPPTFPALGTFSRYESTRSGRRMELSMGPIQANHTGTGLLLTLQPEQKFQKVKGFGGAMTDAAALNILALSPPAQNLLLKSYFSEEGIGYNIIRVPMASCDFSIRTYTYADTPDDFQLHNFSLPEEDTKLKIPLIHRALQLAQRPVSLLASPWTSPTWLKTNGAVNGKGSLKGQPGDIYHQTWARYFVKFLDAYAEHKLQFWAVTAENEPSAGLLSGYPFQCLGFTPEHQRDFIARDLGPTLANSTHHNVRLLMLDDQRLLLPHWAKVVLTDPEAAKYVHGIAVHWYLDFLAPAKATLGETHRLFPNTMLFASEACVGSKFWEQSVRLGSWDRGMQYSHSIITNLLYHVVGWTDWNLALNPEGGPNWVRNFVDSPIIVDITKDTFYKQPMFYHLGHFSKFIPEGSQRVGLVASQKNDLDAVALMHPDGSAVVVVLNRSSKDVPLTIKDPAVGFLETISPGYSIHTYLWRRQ
Method in brief: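 Compounds titrated from 0.6 nM upwards against 0.2 nM enzyme in pH 5.9 citric acid/KH2PO4, taurocholate, tween-20; blue fluorogenic substrate 80 uM, 40 min room temperature, stopped and read Ex 365/Em 440 for AC50.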

[2] = AP1 Signaling Pathway (AID 357); details: ME-180 AP-1-bla reporter, EGF-induced, beta-lactamase ratio, 5 h; at 7.69 µM (top of the series) unless noted;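 also: ME-180 reporter cells stimulated with EGF at its EC50 level; % is scaled to controls: 0 for no effect and ±100 for the full control effect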
Method in brief: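 Titration-series screen for positive or negative modulators of EC50 EGF-induced signaling in ME-180 cells carrying an AP-1-driven beta-lactamase reporter. After 5 hours at 37 degrees Celsius, CCF4 460nm/530nm emission ratio gave %Activity; AC50 values derived.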

[3] = molecular target: Cytochrome P450 1A2 (Homo sapiens) (UniProt P05177); test: p450-cyp1a2 (AID 410; calls by dose curve; also: potency is read from the fitted curve at half-maximal effect;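 as to activity change, negative = inhibition: -100% = full effect of reference inhibitor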)
Chain of Cytochrome P450 1A2 (Homo sapiens) (P05177 whole entry, looked up): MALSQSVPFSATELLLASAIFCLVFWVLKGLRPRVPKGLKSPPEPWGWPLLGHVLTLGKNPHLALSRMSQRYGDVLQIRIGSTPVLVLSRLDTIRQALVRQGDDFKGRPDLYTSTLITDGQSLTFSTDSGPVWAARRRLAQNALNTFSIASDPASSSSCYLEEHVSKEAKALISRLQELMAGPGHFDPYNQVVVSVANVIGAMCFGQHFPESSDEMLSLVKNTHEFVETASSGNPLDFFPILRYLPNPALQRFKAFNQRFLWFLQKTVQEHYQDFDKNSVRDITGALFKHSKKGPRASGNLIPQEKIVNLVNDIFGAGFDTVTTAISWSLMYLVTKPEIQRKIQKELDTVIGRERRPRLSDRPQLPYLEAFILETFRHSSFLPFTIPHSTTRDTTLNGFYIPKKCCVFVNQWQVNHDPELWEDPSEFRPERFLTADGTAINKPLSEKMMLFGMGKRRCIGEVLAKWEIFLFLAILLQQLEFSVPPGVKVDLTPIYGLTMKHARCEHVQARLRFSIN
Method in brief: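 Inhibition was calculated relative to 57 uM furafylline (full inhibition). The reaction used human CYP1A2 at 20nM with Luciferin-ME at its Km, 100uM, driven by an NADPH-regenerating system for 60 min at room temperature.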

[4] = NFAT Signaling Pathway (AID 444); details: Jurkat NFAT-bla M1, carbachol, beta-lactamase ratio, 5 h; at 7.69 µM (top of the series) unless noted;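 also: carbachol stimulus at about its EC50 of 1 µM final; % is scaled to controls: 0 for no effect and ±100 for the full control effect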
Method in brief: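 Jurkat cells carrying an NFAT-driven β-lactamase reporter and co-transfected muscarinic M1 receptor were treated with compound plus carbachol (1 uM final, an EC50 level) for 5 h at 37 °C. CCF4 loading followed for 1 h at RT; 460/530 nm ratio gave %activity.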

[5] = Stat Signaling Pathway (AID 446); details: ME-180 SIE beta-lactamase reporter, IL-6 stimulated, 5 h; at 7.69 µM (top of the series) unless noted;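 also: ME-180 cervical cancer cells given 40 pM IL-6 alongside compound; SIE-controlled beta-lactamase reporter measured as 460/530 nm FRET emission ratio; % is scaled to controls: 0 for no effect and ±100 for the full control effect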
Method in brief: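 Screening format detects activators and inhibitors alike: ME-180 SIE-bla cells stimulated at 40 pM IL-6 for 5 hrs with compound, then dual-emission beta-lactamase read at 405 nm excitation.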

[6] = molecular target: Glucocorticoid receptor (Homo sapiens) (UniProt P04150); test: GR-GFP Redistribution (AID 450;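 active = compounds whose dose series gives a full or clear partial fitted curve of increased nuclear translocation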; also: potency is read from the fitted curve at half-maximal effect); details: U2OS GR-GFP nuclear translocation, laser cytometry, 2 h
Chain of Glucocorticoid receptor (Homo sapiens) (P04150 whole entry, looked up, the tested form may be a part): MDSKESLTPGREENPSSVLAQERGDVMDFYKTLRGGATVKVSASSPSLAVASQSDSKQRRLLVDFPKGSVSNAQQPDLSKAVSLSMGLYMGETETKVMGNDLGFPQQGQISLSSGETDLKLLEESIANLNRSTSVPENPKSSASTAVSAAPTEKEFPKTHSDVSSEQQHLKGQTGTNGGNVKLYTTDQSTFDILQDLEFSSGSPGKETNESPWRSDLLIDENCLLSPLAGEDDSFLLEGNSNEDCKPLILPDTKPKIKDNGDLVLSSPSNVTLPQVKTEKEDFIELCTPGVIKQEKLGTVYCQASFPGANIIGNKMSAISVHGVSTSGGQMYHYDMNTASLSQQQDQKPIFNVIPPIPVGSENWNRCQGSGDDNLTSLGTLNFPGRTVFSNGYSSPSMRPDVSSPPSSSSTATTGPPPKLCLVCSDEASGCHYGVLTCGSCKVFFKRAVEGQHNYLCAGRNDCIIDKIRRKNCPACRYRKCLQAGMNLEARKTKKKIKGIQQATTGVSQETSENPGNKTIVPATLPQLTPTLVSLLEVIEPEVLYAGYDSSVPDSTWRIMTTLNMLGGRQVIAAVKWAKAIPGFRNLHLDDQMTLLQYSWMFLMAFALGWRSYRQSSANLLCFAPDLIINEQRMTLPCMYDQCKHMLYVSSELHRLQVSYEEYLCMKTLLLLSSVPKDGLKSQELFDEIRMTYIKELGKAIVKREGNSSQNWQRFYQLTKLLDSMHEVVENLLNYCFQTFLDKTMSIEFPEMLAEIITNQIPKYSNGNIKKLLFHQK

[7] = molecular target: Glucocorticoid receptor (Homo sapiens) (UniProt P04150); test: GR-EFC Redistribution (AID 451; calls by dose curve; also: potency is read from the fitted curve at half-maximal effect); details: CHO-K1 GR-EFC translocation, beta-gal luminescence, 2 h
Method in brief: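 CHO-K1 cells stably expressing nuclear-localized β-gal enzyme acceptor and GR fused C-terminally to the enzyme donor fragment; ligand-driven nuclear translocation restores β-gal by complementation. Compounds titrated up to 46 uM final, 2 h at 37 °C; luminescence read.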

[8] = molecular target: Mitogen-activated protein kinase 10 (Mus musculus) (UniProt Q61831); test: JNK3 AlphaScreen Assay (AID 530);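 also: kinase came from lysate of stimulated human HepG2 cells; signal reports phosphorylation of biotinylated GST-cJun 1-79 at Ser73 with 10 µM ATP; % is scaled to controls: 0 for no effect and ±100 for the full control effect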
Method in brief: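 JNK3 came from HepG2 lysates pre-activated with IL-1beta and TNF-alpha and phosphorylated biotinylated GST-cJun (1-79) at 10 uM ATP, pH 7.6, room temperature. Compounds were titrated. AlphaScreen signal used anti-phospho-cJun (Ser73) antibody.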

[9] = molecular target: Cytochrome P450 3A4 (Homo sapiens) (UniProt P08684); test: qHTS Assay for Inhibitors and Substrates of Cytochrome P450 3A4 (AID 884; active = well fitted curve in the direction sought with a large enough effect; an effect the other way counts as inactive or inconclusive; also: potency is read from the fitted curve at half-maximal effect; nearly all actives have a fitted effect of over 50% in size)
Chain of Cytochrome P450 3A4 (Homo sapiens) (P08684 whole entry, looked up): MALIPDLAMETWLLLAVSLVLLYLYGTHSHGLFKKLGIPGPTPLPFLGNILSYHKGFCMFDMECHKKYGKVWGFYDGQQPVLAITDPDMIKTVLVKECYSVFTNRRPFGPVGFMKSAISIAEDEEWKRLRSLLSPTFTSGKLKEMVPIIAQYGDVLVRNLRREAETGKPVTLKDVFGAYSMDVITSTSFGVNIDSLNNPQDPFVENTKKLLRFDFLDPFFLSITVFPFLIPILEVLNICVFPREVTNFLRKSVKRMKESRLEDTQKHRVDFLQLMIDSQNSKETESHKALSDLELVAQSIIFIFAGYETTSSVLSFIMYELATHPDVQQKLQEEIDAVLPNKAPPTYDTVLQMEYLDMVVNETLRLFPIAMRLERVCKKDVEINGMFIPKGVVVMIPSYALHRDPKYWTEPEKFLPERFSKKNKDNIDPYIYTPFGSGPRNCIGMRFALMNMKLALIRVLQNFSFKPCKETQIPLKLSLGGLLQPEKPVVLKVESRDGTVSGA
Method in brief: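 20 nM human CYP3A4 with 25 uM Luciferin-PPXE (at KM) in 200 mM KPO4, preincubated 10 min with compound; NADPH regeneration started a 60 min RT reaction. Luciferin detected by luminescence, normalized to 57 uM ketoconazole as full inhibition.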

[10] = molecular target: Cytochrome P450 3A4 (Homo sapiens) (UniProt P08684); test: qHTS Assay for Activators of Cytochrome P450 3A4 (AID 885; active = well fitted curve in the direction sought with a large enough effect; an effect the other way counts as inactive or inconclusive; also: nearly all actives have a fitted effect of over 65% in size)
Method in brief: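 Steps: enzyme/substrate mix dispensed; compound added, 10 min RT; NADPH regeneration solution added, 60 min RT; luciferin detection buffer stops reaction; 20 min later luminescence measured.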

[11] = molecular target: Cytochrome P450 2D6 (Homo sapiens) (UniProt P10635); test: qHTS Assay for Inhibitors and Substrates of Cytochrome P450 2D6 (AID 891; active = well fitted curve in the direction sought with a large enough effect; an effect the other way counts as inactive or inconclusive; also: potency is read from the fitted curve at half-maximal effect; nearly all actives have a fitted effect of over 60% in size)
Chain of Cytochrome P450 2D6 (Homo sapiens) (P10635 whole entry, looked up): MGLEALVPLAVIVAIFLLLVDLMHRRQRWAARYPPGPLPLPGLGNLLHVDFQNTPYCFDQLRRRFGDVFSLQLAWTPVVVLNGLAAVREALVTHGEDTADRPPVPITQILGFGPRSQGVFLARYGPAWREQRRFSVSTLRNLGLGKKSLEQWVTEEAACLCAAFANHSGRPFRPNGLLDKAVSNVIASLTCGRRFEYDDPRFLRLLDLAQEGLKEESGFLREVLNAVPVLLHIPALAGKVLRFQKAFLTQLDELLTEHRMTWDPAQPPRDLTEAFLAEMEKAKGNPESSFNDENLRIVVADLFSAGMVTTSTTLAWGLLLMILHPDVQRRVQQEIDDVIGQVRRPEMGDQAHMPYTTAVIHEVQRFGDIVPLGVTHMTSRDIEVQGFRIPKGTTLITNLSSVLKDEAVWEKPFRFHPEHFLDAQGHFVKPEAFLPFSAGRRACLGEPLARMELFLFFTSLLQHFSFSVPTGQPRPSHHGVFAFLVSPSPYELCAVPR
Method in brief: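 Human CYP2D6 (5 nM) with 30 uM Luciferin-ME EGE (at Km) in 100 mM KPO4, compound preincubated 10 min, then NADPH regeneration system for 60 min at room temperature. Luciferin read by luminescence; normalized to 1.43 uM quinidine.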

[12] = Confirmation and Secondary Assay for Modulators of Hemoglobin Beta Chain Splicing at IVS2 654 locus (AID 910; active = well fitted curve in the direction sought with a large enough effect; an effect the other way counts as inactive or inconclusive;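 also: per-well total GFP intensity by laser scanning cytometry after 2-day treatment; % of control where 0% means no effect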)
Method in brief: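 HeLa cells stably carrying EGFP interrupted by mutant beta-globin IVS2-654 intron (CMV-driven) were treated with compound for 2 days at 37C; corrected splicing was scored as total peak GFP intensity per well (488 nm excitation, 500-520 nm emission).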

[13] = Confirmation and Secondary Assay for Modulators of Hemoglobin Beta Chain Splicing at IVS2 705 locus (AID 930; active = well fitted curve in the direction sought with a large enough effect; an effect the other way counts as inactive or inconclusive;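 also: HeLa cells stably expressing the EGFP-705 splicing reporter; GFP fluorescence per well restored by corrected splicing of the IVS2-705 intron in EGFP; % of control where 0% means no effect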)
Method in brief: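 Secondary splice-site specificity test uses HeLa expressing CMV-driven EGFP interrupted by IVS2-705; cells were treated 2 days at 37C with 500 nM antisense PNA as positive control.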

[14] = molecular target: Ubiquitin carboxyl-terminal hydrolase 1 (Homo sapiens) (UniProt O94782); test: Inhibitors of USP1/UAF1: Pilot qHTS (AID 504865; active = well fitted curve in the direction sought with a large enough effect; an effect the other way counts as inactive or inconclusive; also: potency is read from the fitted curve at half-maximal effect; nearly all actives have a fitted effect of over 35% in size)
Chain of Ubiquitin carboxyl-terminal hydrolase 1 (Homo sapiens) (O94782 whole entry, looked up): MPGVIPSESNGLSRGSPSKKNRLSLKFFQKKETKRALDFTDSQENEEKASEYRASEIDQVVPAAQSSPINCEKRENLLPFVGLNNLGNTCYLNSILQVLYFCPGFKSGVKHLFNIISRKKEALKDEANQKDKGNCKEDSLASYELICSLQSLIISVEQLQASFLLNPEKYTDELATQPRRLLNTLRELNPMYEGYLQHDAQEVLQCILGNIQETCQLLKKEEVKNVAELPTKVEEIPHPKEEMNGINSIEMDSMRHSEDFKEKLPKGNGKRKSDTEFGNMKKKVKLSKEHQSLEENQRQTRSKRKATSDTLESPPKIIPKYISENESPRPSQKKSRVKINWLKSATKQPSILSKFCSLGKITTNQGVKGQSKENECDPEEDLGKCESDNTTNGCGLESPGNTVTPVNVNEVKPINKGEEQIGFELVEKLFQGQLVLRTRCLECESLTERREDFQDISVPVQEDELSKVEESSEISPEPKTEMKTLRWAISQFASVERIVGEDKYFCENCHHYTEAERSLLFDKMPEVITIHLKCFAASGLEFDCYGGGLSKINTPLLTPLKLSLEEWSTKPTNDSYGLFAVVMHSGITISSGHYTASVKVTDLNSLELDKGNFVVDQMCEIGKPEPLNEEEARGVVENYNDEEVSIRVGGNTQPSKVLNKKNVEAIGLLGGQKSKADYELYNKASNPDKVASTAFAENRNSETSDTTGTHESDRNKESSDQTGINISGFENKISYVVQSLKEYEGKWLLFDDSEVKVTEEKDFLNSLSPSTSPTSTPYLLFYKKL
Method in brief: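 USP1/UAF1 complex at 1 nM preincubated 15 min at room temperature with compound, then Ub-Rho substrate added at 150 nM final. Fluorescence (480/540 nm) read kinetically in 50 mM HEPES pH 7.8, 0.5 mM EDTA, 1 mM TCEP, 0.1 mg/ml BSA, 0.01% Tween-20.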

[15] = molecular target: Fructose-bisphosphate aldolase A (Oryctolagus cuniculus) (UniProt P00883); test: qHTS Assay for Inhibitors of Fructose-1,6-bisphosphate Aldolase from Giardia Lamblia: Rabbit FBPA Selectivity (AID 2794; active = well fitted curve in the direction sought with a large enough effect; an effect the other way counts as inactive or inconclusive; also: % is scaled to controls: 0 for no effect and ±100 for the full control effect; nearly all actives have a fitted effect of over 60% in size)
Chain of Fructose-bisphosphate aldolase A (Oryctolagus cuniculus) (P00883 whole entry, looked up): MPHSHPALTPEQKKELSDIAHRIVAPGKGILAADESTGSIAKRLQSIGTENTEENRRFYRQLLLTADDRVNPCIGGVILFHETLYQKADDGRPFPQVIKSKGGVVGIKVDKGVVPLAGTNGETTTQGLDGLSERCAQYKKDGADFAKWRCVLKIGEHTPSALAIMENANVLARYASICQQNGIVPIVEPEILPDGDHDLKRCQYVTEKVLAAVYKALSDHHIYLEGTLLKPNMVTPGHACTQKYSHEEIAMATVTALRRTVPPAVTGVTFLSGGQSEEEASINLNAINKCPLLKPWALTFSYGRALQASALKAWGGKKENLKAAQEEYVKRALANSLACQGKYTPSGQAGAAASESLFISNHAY
Method in brief: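 Selectivity was assessed on rabbit Class I enzyme by qHTS. Product formation was detected by AmpLite Red fluorescence (525/598 nm) after a 20 min RT reaction started with substrate, following 10 min compound preincubation at up to 57.5 uM final.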

[16] = qHTS Assay for Inhibitors of Fructose-1,6-bisphosphate Aldolase from Giardia Lamblia: Coupling assay counterscreen confirmation (AID 2795; active = well fitted curve in the direction sought with a large enough effect; an effect the other way counts as inactive or inconclusive; also: % is scaled to controls: 0 for no effect and ±100 for the full control effect; nearly all actives have a fitted effect of over 55% in size)
Method in brief: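 Compounds at up to 57.5 uM final tested against the coupling enzymes and resorufin-type fluorescent detection only, aldolase omitted. Ex 525 nm/em 598 nm read after 10 min enzyme-compound and 20 min substrate incubations, room temperature.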

**Q.** Which Potency [1] does the source give for `COc1ccccc1-c1nc(NCc2ccccc2)c2ccccc2n1` here?
**A.** > 11.4 µM

**Q.** What about the activity change, negative = inhibition [2] of the same compound?
**A.** 24%

**Q.** What about the Potency [3] of the same compound?
**A.** 0.398 µM (active)

**Q.** What about the activity change, negative = inhibition [4] of the same compound?
**A.** -19.4%

**Q.** What about the activity, negative = inhibition [5] of the same compound?
**A.** 0.0453%

**Q.** And the Potency [6]?
**A.** > 46 µM

**Q.** What about the Potency [7] of the same compound?
**A.** > 46 µM

**Q.** And the Potency [8]?
**A.** inactive

**Q.** And the Potency [9]?
**A.** 3.98 µM (active)

**Q.** What about the Potency [10] of the same compound?
**A.** inactive

**Q.** And the Potency [11]?
**A.** 1.58 µM (active)

**Q.** What about the outcome [12] of the same compound?
**A.** inactive

**Q.** What about the outcome [13] of the same compound?
**A.** inactive

**Q.** And the Potency [14]?
**A.** 11.2 µM (active)

**Q.** For `COc1ccc(-n2c(=O)c(C)nc3cnc(Oc4cccc(Cl)c4)nc32)cc1`, which Potency [1] is on record?
**A.** > 11.4 µM

**Q.** What about the activity change, negative = inhibition [2] of the same compound?
**A.** -20.7%

**Q.** And the Potency [3]?
**A.** 7.94 µM (active)

**Q.** What about the activity change, negative = inhibition [4] of the same compound?
**A.** -1.69%

**Q.** And the activity, negative = inhibition [5]?
**A.** -10.9%

**Q.** What about the Potency [6] of the same compound?
**A.** > 9.22 µM

**Q.** And the Potency [7]?
**A.** > 46 µM

**Q.** And the Potency [8]?
**A.** inactive

**Q.** What does the source list for `O=C(O)[C@@H](O)c1ccc(F)cc1`?
**A.** Potency [1]: > 11.4 µM; activity change, negative = inhibition [2]: 26.9%; Potency [3]: inactive; activity change, negative = inhibition [4]: 11%; activity, negative = inhibition [5]: 8.22%; Potency [6]: > 46 µM; Potency [7]: > 9.22 µM; Potency [8]: inactive

**Q.** For `CC(C)Cn1cnc2c(Sc3c([N+](=O)[O-])ncn3C)nc(N)nc21`, which Potency [1] is on record?
**A.** > 11.4 µM

**Q.** And the activity change, negative = inhibition [2]?
**A.** -3.59%

**Q.** What about the activity change, negative = inhibition [3] of the same compound?
**A.** 8.1% [at 2.29 µM]

**Q.** What about the activity change, negative = inhibition [4] of the same compound?
**A.** -13.9%

**Q.** What about the activity, negative = inhibition [5] of the same compound?
**A.** 11.4%

**Q.** And the Potency [6]?
**A.** > 46 µM

**Q.** And the Potency [7]?
**A.** > 9.22 µM

**Q.** What about the Potency [8] of the same compound?
**A.** inactive

**Q.** For `COCCN(C(=S)Nc1ccccc1OC)C1CCN(C(C)C)CC1`, which outcome [15] is on record?
**A.** inactive

**Q.** And the outcome [16]?
**A.** inactive

**Q.** Which Potency [1] does the source give for `Cn1ccnc1C[C@@](C)(O)c1ccccc1` here?
**A.** > 11.4 µM

**Q.** And the activity change, negative = inhibition [2]?
**A.** 7.99%

**Q.** And the Potency [3]?
**A.** inactive

**Q.** What about the activity change, negative = inhibition [4] of the same compound?
**A.** 2.18%

**Q.** What about the activity, negative = inhibition [5] of the same compound?
**A.** 8.21%

**Q.** What about the Potency [6] of the same compound?
**A.** > 46 µM

**Q.** And the Potency [7]?
**A.** > 9.22 µM

**Q.** And the Potency [8]?
**A.** inactive
